Bioassay records from PubChem.
CYP2C9 activ: activators of human CYP2C9; P11712; recombinant CYP2C9, luciferin-H conversion, luminescence; hits give high values; factor 1 = untreated enzyme, 0 = blocked; activation factor at 5 µM; 1.4% of 96,000 active; AID 1024;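 active = activation factor of 2 or more for CYP2C9 at a 5 µM dose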;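 also: 0 = sulfaphenazole-blocked wells and 1 = vehicle-only wells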
CYP2C19 act: activators of human cytochrome P450 2C19. P33261. recombinant CYP2C19, luciferin-H EGE luminescence; hits give high values; 0 = fully inhibited enzyme, 1 = untreated enzyme. activation factor at 5 µM. 96,000 tested, under 10 active. AID 1025;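 active = activation factor of at least 2 at 5 µM in the primary screen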;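 also: 0 = wells with 2.5 mM tranylcypromine and 1 = vehicle-only wells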
Target sequence (P33261 whole entry, looked up): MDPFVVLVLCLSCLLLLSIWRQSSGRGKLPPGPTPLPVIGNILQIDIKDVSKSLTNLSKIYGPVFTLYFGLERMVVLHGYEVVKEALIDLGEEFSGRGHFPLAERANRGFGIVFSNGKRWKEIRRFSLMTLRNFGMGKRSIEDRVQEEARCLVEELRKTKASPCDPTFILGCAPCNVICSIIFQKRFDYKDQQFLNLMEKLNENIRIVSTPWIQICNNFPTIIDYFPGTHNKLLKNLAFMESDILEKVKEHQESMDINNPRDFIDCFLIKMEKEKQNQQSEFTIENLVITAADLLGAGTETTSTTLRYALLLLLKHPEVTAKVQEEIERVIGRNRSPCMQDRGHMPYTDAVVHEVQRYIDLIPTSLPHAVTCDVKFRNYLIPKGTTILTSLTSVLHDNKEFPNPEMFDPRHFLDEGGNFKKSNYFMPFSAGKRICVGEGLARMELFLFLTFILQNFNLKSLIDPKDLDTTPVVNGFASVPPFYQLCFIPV
CD11b adhes enh: enhancers of human CD11b/CD18 binding to fibrinogen | K562 CD11b/CD18 adhesion to fibrinogen, ATPlite luminescence | 0.07% of 93,000 active | P05107+P11215 | activation, % at 10 µM;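 active = 10 µM primary screen giving 50% or more activity, confirmed by 40% or more on retest at that dose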
CYP2C19 inhib: blocks human cytochrome P450 2C19; inhibition, % at 5 µM; 21% of 96,000 active; P33261; CYP2C19 Supersomes, luciferin-H EGE luminescence, 30 min; AID 778;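 active = CYP2C19 inhibition above a set limit at 5 µM in the primary screen, cut at about 50% in these data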;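 also: plate controls were negative control wells for no effect and 2.5 mM tranylcypromine positive control for full effect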
CYP2C9 inh: inhibitors of human CYP2C9 | inhibition, % at 5 µM | AID 777 | 20% of 96,000 active | CYP2C9 Supersomes, luciferin-H conversion, luminescence | P11712;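 active = blocking of liver enzyme CYP2C9 beyond about 50% at 5 µM, limit read from the data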
Mac1 fbg inh: CD11b/CD18-fibrinogen binding inhibition. P05107+P11215. K562 CD11b/CD18 adhesion to fibrinogen, ATPlite luminescence; Mn2+ added to activate the integrin. inhibition, % at 10 µM. 0.54% of 93,000 active;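 active = primary inhibition of 50% or more at 10 µM, then 40% or more on retest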
The depositor's hits bear a star. In the library only some 28% were active in any assay of this set; here they are far more common.

What do the screens show for `COc1ccc(C2C(C#N)=C(N)OC3=C2C(=O)CCC3)c(OC)c1OC` (stereo unspecified)?
CYP2C9 activ: 0.8; CYP2C19 act: 0.8; CD11b adhes enh: -2; CYP2C19 inhib: 20; CYP2C9 inh: 22; Mac1 fbg inh: -2

How did Cc1cc(O)c(C(C)C)cc1NC(=O)c1cccc(Cl)c1 do in these assays?
CYP2C9 activ: 0.4; CYP2C19 act: 0.4; CYP2C19 inhib: 60*; CYP2C9 inh: 56*

How did Cc1cc(Nc2ccccc2Cl)n2nnnc2n1 do in these assays?
CYP2C9 activ: 0.9; CYP2C19 act: 0.9; CD11b adhes enh: -1; CYP2C19 inhib: 11; CYP2C9 inh: 6; Mac1 fbg inh: -32

How did CCOC(=O)N1CCC(N2CC34C=CC(O3)C(C(=O)O)C4C2=O)CC1 (stereo unspecified) do in these assays?
CYP2C9 activ: 1.2; CYP2C19 act: 1; CD11b adhes enh: -2; CYP2C19 inhib: -4; CYP2C9 inh: -18; Mac1 fbg inh: 12

How did CC(C)(C)C(=O)CSc1nccc(=O)[nH]1 do in these assays?
CYP2C9 activ: 1; CYP2C19 act: 1; CD11b adhes enh: 1; CYP2C19 inhib: -4; CYP2C9 inh: 0; Mac1 fbg inh: -14

What do the screens show for `CC1CN(S(=O)(=O)Cc2ccccc2)CC(C)O1` (stereo unspecified)?
CYP2C9 activ: 1.2; CYP2C19 act: 0.3; CD11b adhes enh: 3; CYP2C19 inhib: 66*; CYP2C9 inh: -22; Mac1 fbg inh: 2

What do the screens show for `CC(C)(CO)NC(=O)CCCOc1ccc(Cl)cc1Cl`?
CYP2C9 activ: 0.8; CYP2C19 act: 0.4; CD11b adhes enh: -1; CYP2C19 inhib: 55*; CYP2C9 inh: 22; Mac1 fbg inh: -6

What do the screens show for `Cc1occc1C(=O)NCCc1ccc(Cl)cc1`?
CYP2C9 activ: 0.9; CYP2C19 act: 0.4; CD11b adhes enh: 3; CYP2C19 inhib: 57*; CYP2C9 inh: 6; Mac1 fbg inh: -10

How did N#Cc1nc(-c2ccccc2F)oc1NCCN1CCOCC1 do in these assays?
CYP2C9 activ: 0.7; CYP2C19 act: 0.4; CD11b adhes enh: 3; CYP2C19 inhib: 64*; CYP2C9 inh: 27; Mac1 fbg inh: -15

How did Cc1ccc(NC(=O)CCC(=O)NNC(=O)c2cccc([N+](=O)[O-])c2)cc1C do in these assays?
CYP2C9 activ: 1; CYP2C19 act: 1; CD11b adhes enh: -7; CYP2C19 inhib: -3; CYP2C9 inh: 4; Mac1 fbg inh: -4

What do the screens show for `COc1ccc(C2=NN(C(=O)c3cccs3)C(c3ccc(OC)cc3)C2)cc1` (stereo unspecified)?
CD11b adhes enh: 3; Mac1 fbg inh: 8

What do the screens show for `Cc1cc(C(F)F)n2nc(C(=O)Nc3ccccc3Br)nc2n1`?
CYP2C9 activ: 1.2; CYP2C19 act: 1.2; CD11b adhes enh: -2; CYP2C19 inhib: -16; CYP2C9 inh: -21; Mac1 fbg inh: -19

What do the screens show for `CCNS(=O)(=O)c1ccc(NC(=O)Cn2nc(C(F)(F)F)cc2C)cc1`?
CYP2C9 activ: 0.4; CYP2C19 act: 1.2; CD11b adhes enh: -5; CYP2C19 inhib: -17; CYP2C9 inh: 57*; Mac1 fbg inh: -8

Results for CC(C)(C)NC(=O)C(c1ccncc1)N(C(=O)c1csnn1)C1CC1 (stereo unspecified) ?
CYP2C9 activ: 1; CYP2C19 act: 0.8; CD11b adhes enh: -2; CYP2C19 inhib: 16; CYP2C9 inh: -4; Mac1 fbg inh: 1

Results for Cc1ccc(S(=O)(=O)NC(CC(=O)n2nc(C)cc2C)c2ccccc2)cc1 (stereo unspecified) ?
CYP2C9 activ: 0.1; CYP2C19 act: 0; CD11b adhes enh: -1; CYP2C19 inhib: 100*; CYP2C9 inh: 94*; Mac1 fbg inh: 5

Results for COC(=O)C1=CNC=C(C(=O)OC)C1c1cccc(OC)c1 ?
CYP2C9 activ: 0.2; CYP2C19 act: 0.1; CD11b adhes enh: 0; CYP2C19 inhib: 86*; CYP2C9 inh: 79*; Mac1 fbg inh: -21

What do the screens show for `O=C(CCc1ccccc1)Nc1ccc(F)cc1F`?
CYP2C9 activ: 1; CYP2C19 act: 0.4; CD11b adhes enh: -3; CYP2C19 inhib: 60*; CYP2C9 inh: 5; Mac1 fbg inh: 4

How did CN(C(=O)CCc1nc2ccccc2s1)c1ccccc1 do in these assays?
CYP2C9 activ: 1; CYP2C19 act: 0.3; CD11b adhes enh: -1; CYP2C19 inhib: 70*; CYP2C9 inh: 1; Mac1 fbg inh: -34

Results for Cc1c(Cl)cccc1NC(=S)N1CCN(Cc2ccccc2)CC1 ?
CYP2C9 activ: 0.9; CYP2C19 act: 1; CYP2C19 inhib: 3; CYP2C9 inh: 5

How did Cc1cccc(OCC(O)CN2CCN(C3CCCCC3)CC2)c1 (stereo unspecified) do in these assays?
CYP2C9 activ: 0.9; CYP2C19 act: 0.9; CD11b adhes enh: -2; CYP2C19 inhib: 6; CYP2C9 inh: 8; Mac1 fbg inh: -17

How did COc1ccc(CC(=O)Nc2ccc(S(=O)(=O)N(C)C)cc2)cc1OC do in these assays?
CYP2C9 activ: 0.9; CYP2C19 act: 1; CYP2C19 inhib: 0; CYP2C9 inh: 11

How did Cc1ccccc1S(=O)(=O)Cc1ccc(C(=O)N2CCN(c3ccc(F)cc3)CC2)o1 do in these assays?
CYP2C9 activ: 0.6; CYP2C19 act: 0.5; CD11b adhes enh: -2; CYP2C19 inhib: 47; CYP2C9 inh: 44; Mac1 fbg inh: 6

Results for COC(=O)c1c[nH]n2c(=O)c(Cc3ccc(F)cc3Cl)c(C)nc12 ?
CYP2C9 activ: 0.3; CYP2C19 act: 0.6; CD11b adhes enh: -5; CYP2C19 inhib: 42; CYP2C9 inh: 71*; Mac1 fbg inh: -2

What do the screens show for `CCOC(=O)Cn1c(=O)oc2cc(S(=O)(=O)NCc3ccccn3)ccc21`?
CYP2C9 activ: 0.7; CYP2C19 act: 1; CD11b adhes enh: -2; CYP2C19 inhib: -1; CYP2C9 inh: 26; Mac1 fbg inh: -6

Results for NC(=O)Cc1ccc(Nc2nnc(-c3ccc(O)cc3)c3ccccc23)cc1 ?
CD11b adhes enh: -1; Mac1 fbg inh: -4

Results for Cc1csc(SCC(=O)Nc2sc3c(c2C#N)CCC3)n1 ?
CYP2C9 activ: 0.3; CYP2C19 act: 0.9; CD11b adhes enh: -4; CYP2C19 inhib: 9; CYP2C9 inh: 69*; Mac1 fbg inh: -4

How did Cc1ccc(NCc2nnc(SCC(=O)Nc3ncc(C)s3)n2CC2CCCO2)c(C)c1 (stereo unspecified) do in these assays?
CYP2C9 activ: 0.7; CYP2C19 act: 0.7; CD11b adhes enh: -4; CYP2C19 inhib: 27; CYP2C9 inh: 25; Mac1 fbg inh: 11
